# High-throughput results (PubChem BioAssay)
# This is a sample that favours compounds with a hit; in the whole collection about 19% have one here.
# IL-1B inflam inh: qHTS for Inhibitors of Inflammasome Signaling: IL-1-beta AlphaLISA Primary Screen; activity change, % at 57.5 µM; hit rate 4.7% among 360,000; AID 743279, 2014; THP-1 LPS/ATP IL-1B secretion, AlphaLISA, 16 h; stronger effect = lower value; in the data active = activity change below about -50%; inconclusive = mostly about -30% to -49%
#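 THP-1 cells pretreated 1 hr with compounds (up to 57.5 uM final), then stimulated with LPS (250 ng/mL final) plus ATP (1.25 mM final); secreted IL-1B measured by AlphaLISA after 16 hr, decreased signal indicating inhibition.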
# DT40 TDP1 CPT: qHTS for Inhibitors of human tyrosyl-DNA phosphodiesterase 1 (TDP1): qHTS in cells in presence of CPT; chicken DT40 Tdp1-/-;hTDP1 cells + 20 nM CPT, ATP luminescence, 48 h; Potency, µM (titrated, usually from 46.2 µM), without a hit: top-dose activity change, negative = growth inhibition, usual class: inhibitors; hit rate 12% among 420,000; also: potency is read from the fitted curve at half-maximal effect; nearly all actives have a fitted effect of over 55% in size
#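 Chicken DT40 Tdp1-/- cells stably complemented with human TDP1 were seeded at 400 cells/well in medium containing 20 nM camptothecin, exposed to pin-transferred compounds, and grown at 37 °C for at least 48 hr. Viability was read as ATP luminescence.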
# HT1080 IDH1KD tx: qHTS for induction of synthetic lethality in tumor cells producing 2HG: qHTS for the HT-1080-IDH1KD cell line. Potency, µM (highest dose often 46.1 µM), without a hit: at the top dose activity, negative = toxicity, hits mostly cytotoxic. hit rate 2% among 360,000. HT-1080 IDH1 knockdown viability, ATP luminescence, 48 h;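 also: potency is read from the fitted curve at half-maximal effect; 0% = DMSO wells and -100% = cell-free medium wells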
#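 Knockdown cells (IDH1KD HT-1080) received compounds 2 h after plating at 750 cells/well and were kept 48 h at 37 °C in 5% FBS RPMI. A CellTiter-Glo luminescence read gave % activity for curve fitting.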
# uPA surface inh: qHTS for Inhibitors of Cell Surface uPA Generation. cell surface uPA generation assay, qHTS. Potency, µM (titrated, usually from 38.3 µM), for the others: at the highest dose activity change, negative = inhibition, usual class: inhibitors. hit rate 0.31% among 330,000. AID 540303, 2011; active = well fitted inhibition curve with a large enough effect; inconclusive = small, poorly fitted or top-dose-only effect; inactive = no such curve, though single readings can be large or run the other way; tested in mouse RAW 264.7 cells; also: potency is read from the fitted curve at half-maximal effect; nearly all actives have a fitted effect of over 55% in size
# DT40 TDP1 no CPT: qHTS for Inhibitors of human tyrosyl-DNA phosphodiesterase 1 (TDP1): qHTS in cells in absence of CPT. DT40 Tdp1-/- hTDP1 cells, no CPT, ATP luminescence, 48 h. Potency, µM (titrated, usually from 46.2 µM), inactives show at the top dose activity change, negative = growth inhibition, actives largely listed as inhibitors. hit rate 15% among 420,000. AID 686978, 2013; also: potency is read from the fitted curve at half-maximal effect; nearly all actives have a fitted effect of over 55% in size
#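 Readout: luminescence from CellTiter-Glo after 30 min in the dark at RT. Cells: DT40 Tdp1-/- with stable hTDP1, 400/well. Exposure: compounds alone, ≥48 hr, 37 °C.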
# HT1080-NT tox: qHTS for induction of synthetic lethality in tumor cells producing 2HG: qHTS for the HT-1080-NT fibrosarcoma cell line. HT-1080-NT fibrosarcoma viability, CellTiter-Glo ATP luminescence, 48 h. Potency, µM (doses to about 46.1 µM), for the others: at the highest dose activity, negative = less viability, hits mostly cytotoxic. AID 686970, 2013. hit rate 1.6% among 360,000;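 also: NT is the 2HG producing partner of a matched IDH1 knockdown line; potency is read from the fitted curve at half-maximal effect; 0% = DMSO-treated cells and -100% = media-only wells without cells; nearly all actives have a fitted effect of over 55% in size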
#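 Luminescent CellTiter-Glo readout after 48 hours of compound exposure at 37 degrees C defined viability of HT-1080-NT cells. Activity was normalized to DMSO wells and cell-free media wells; concentration-response curves were fitted and assigned curve classes.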
# Starred values were filed as active, the others as inactive; ? = inconclusive; . = not tested or not shown; [ ] = another dose, or the depositor's remark. Unless noted, calls follow the shape of the dose curve; as a rule, active = well fitted curve in the direction sought with a large enough effect; inconclusive = small, poorly fitted or top-dose-only effect, or another doubt; inactive = no such curve, though single readings can be large; an effect the other way counts as inactive or inconclusive. Unless noted, % is scaled to controls: 0 for no effect and ±100 for the full control effect.
SMILES,IL-1B inflam inh,DT40 TDP1 CPT,HT1080 IDH1KD tx,uPA surface inh,DT40 TDP1 no CPT,HT1080-NT tox
COc1ccc([C@@H]2[C@@H](C)N(c3ccccc3)c3ccccc3C(=O)N2Cc2ccccc2)cc1,-9.2,?,?,.,16.4µM*,?
COc1ccc(NC(=O)[C@@H](c2ccccc2)N2Cc3ccccc3C2=O)cc1OC,.,-19.4%,.,.,-24.6%,.
Cc1cc(C)c(NC(=O)Cn2nnc(-c3nc(-c4ccccc4)no3)c2N)c(C)c1,.,0.1%,.,.,-2.0%,.
CC(C)c1nc(SCC(=O)N2CCCc3ccccc32)c2c(=O)n(C)c(=O)n(C)c2n1,30.8,7.31µM*,4.2%,9.7%,6.51µM*,?
O=C(C1CCN(S(=O)(=O)c2cccc3nsnc23)CC1)N1CCCCC1,-5.7,-18.6%,12.7%,-1.6%,15.2%,4.9%
COc1ccc(NC(=O)c2c(C)oc3ccc(O)c(CN4CCN(Cc5ccccc5)CC4)c23)cc1Cl,.,18.4µM*,.,.,14.6µM*,.
COc1ccc(NC(=O)[C@@H](NC(=O)c2ccccc2F)C(C)C)cc1S(=O)(=O)N1CCOCC1,4.2,-3.4%,17.2%,-1.3%,-18.6%,12.9%
Nc1cc(N)cc(-c2nc3ccccc3[nH]2)c1,17.4,10.3µM*,4.3%,-3.1%,18.4µM*,2.0%
Cc1ccc(N(C)S(=O)(=O)c2c(C)noc2/C=C/N(C)C)cc1,-16.8,18.4µM*,1.6%,-13.5%,?,-16.9%
CC1(C)N=C(SCC(=O)Nc2ccccc2)C(c2ccc(Cl)cc2)=N1,-93.1*,23.1µM*,-23.6%,-9.8%,14.6µM*,-16.3%
CC(CCc1ccccc1)NC(=O)C1CCCN(c2nnc(-n3cccc3)s2)C1 (stereo not drawn),-27.5,18.4µM*,-15.8%,-16.5%,?,-0.2%
COc1ccc(Br)cc1CNC(=O)c1ccc2c(c1)N(C)CCS2,-12.9,23.1µM*,-1.4%,1.9%,?,-7.0%
Cc1[nH]c2ccccc2c1CN1CCN(c2ccccn2)CC1,.,2.31µM*,1.0%,-8.9%,5.17µM*,7.2%
CCOC(=O)N1CCC(NC(=O)c2ccc3c(c2)N=C(CC)c2cc(C)ccc2S3)CC1,28.3,10.3µM*,5.8µM*,-6.2%,18.4µM*,?
CCCCOCCCNC(=O)C[C@@H]1C[C@@]2(C(=O)OC)CC(C)(C)CC=C2N(CCc2ccc(OC)c(OC)c2)C1=O,.,?,-8.8%,.,14.6µM*,-21.8%
Cc1cnc2c(c1SCC(=O)N(C)c1ccccc1)c(=O)n(C)c(=O)n2C,.,-25.9%,.,.,-24.6%,.
O=C(CC(NC(=O)c1ccccc1)c1ccccc1)OCc1nc(-c2cccc(Cl)c2)no1 (stereo not drawn),.,5.1%,.,.,-15.8%,.
CCOC(=O)N1CCN(S(=O)(=O)c2c(C(=O)N3CCCCC3)c(C)n(C)c2C)CC1,-18.3,2.7%,9.3%,-8.4%,23.5%,7.3%
OCCN1CCN(CCCN2c3ccccc3Sc3ccc(Cl)cc32)CC1,0.0,23.1µM*,?,2.3%,29.1µM*,?
CC(=O)[C@@]1(O)[C@H](C)CC2C3CC=C4CC(OP(=O)(O)O)CC[C@]4(C)C3CC[C@@]21C (stereo partly drawn),7.9,-27.1%,3.2%,11.3%,?,2.9%
CC(C)C(=O)NC(c1cccc([N+](=O)[O-])c1)c1c(O)ccc2ccccc12 (stereo not drawn),45.0,4.3%,-21.7%,-0.1%,-12.1%,-23.0%
CCOc1cc(C(=O)Nc2cccc3ncccc23)cc(OCC)c1OCC,12.8,-11.0%,1.3%,.,-18.7%,6.3%[9.24 µM]
O=C(NCCCc1ccccc1)c1nn(-c2ccccc2F)nc1CO,.,?,.,.,20.6µM*,.
CCOC(=O)COc1cc(-n2c(=S)[nH]c3cc(OC)c(OC)cc3c2=O)c(Cl)cc1Cl,0.0,-29.3%,9.7%,-2.6%,?,2.4%
CC(=O)Nc1ccc(NC(=O)C(c2ccccc2)c2ccccc2)cc1,37.6,2.1%,0.4%,17.6%,7.6%,-1.5%
SMILES,IL-1B inflam inh,DT40 TDP1 CPT,HT1080 IDH1KD tx,uPA surface inh,DT40 TDP1 no CPT,HT1080-NT tox
COc1ccc(OCCNC(=O)c2ccc3nc(C)c(N(C)Cc4ccc(NC(C)=O)cc4)n3c2)cc1,-7.8,16.4µM*,15.3%,.,16.4µM*,-3.0%
O=c1oc2ccccc2n1CSc1nc2ccccc2s1,32.4,-26.9%,-3.0%,-1.8%,13µM*,-3.7%
COc1ccccc1CNc1ncnc2sc(C(=O)N(C)C(C)C)c(C)c12,.,-3.8%[9.04 µM],.,.,?,.
CC(=O)NC12CC3CC(C1)CC(C(=O)N1CCN(S(=O)(=O)c4ccccc4C#N)CC1)(C3)C2,7.7,-5.2%,14.7%,-5.5%,-14.9%,8.8%
COc1ccc(Cc2nnc(NC(=O)CS(=O)(=O)Cc3ccccc3)s2)cc1,16.1,0.1%,8.4%,2.4%,9.4%,10.6%
CCOc1ccccc1NS(=O)(=O)c1ccc2c(c1)CC(C)N2C(=O)C1CC1 (stereo not drawn),.,?,.,.,14.6µM*,.
CCC(C)(C)C1CCc2[nH]nc(C(=O)NCCCNC(=O)OC(C)(C)C)c2C1 (stereo not drawn),47.8,?,-3.7%,1.7%,18.4µM*,-6.1%
COc1ccc(C#Cc2cnc3c(c2)C(=O)N([C@@H](C)CO)C[C@@H](C)[C@@H](CN(C)CC2CCOCC2)O3)cc1,-17.0,18.4µM*,-10.9%,.,20.6µM*,-11.2%
CCc1nn2c(=O)cc(COc3ccc(/C=C(\C#N)C(=O)Nc4ccc(C)cc4)cc3)nc2s1,.,-6.8%,.,.,11.0%,.
OC(c1cc(Cl)cc(Cl)c1)c1ncc(-c2cccc(F)c2)[nH]1 (stereo not drawn),?,?,?,.,16.4µM*,?
Cc1cccc(C)c1OCc1nnc(SCC(=O)Nc2nccs2)n1-c1ccccc1,5.6,?,?,0.5%,5.8µM*,?
c1ccc2[nH]c(CSc3nc4ccccc4s3)nc2c1,24.4,?,-18.1%,-4.9%,14.6µM*,-13.2%
Cc1ccc(S(=O)(=O)Nc2nc3ccccc3nc2NCc2ccco2)cc1,13.6,?,10µM*,?,?,?
O=C(Nc1ccc(C(=O)N2CCOCC2)cc1)c1ccccc1Cl,?,30.4%,-2.9%,.,2.4%,1.7%
CCc1ccc(NC(=O)COCc2cc(-c3ccc(F)cc3)on2)cc1,.,-12.5%,.,.,-10.2%,.
COCCn1cnc2c1c(=O)n(CC(=O)OCC(=O)NCC(F)(F)F)c(=O)n2Cc1ccccc1,7.2,5.1%,11.2%,-3.4%,-4.2%,20.1%
